# PrP UTR inh = inhibition of PrP 5' UTR reporter expression. cell-based PrP 5' UTR mRNA reporter, plate reader. inhibition, % (concentration not given with the values). 340,000 tested, 0.35% active. AID 488862, 2010; in the data active means inhibition above about 52%; further: 0 = median of the neutral control wells
# SSB-PriA inh = inhibitors of Klebsiella pneumoniae PriA binding to SSB C-terminal tail, primary screen, biochemical, AlphaScreen. AlphaScreen SSBct-PriA binding, biotinylated peptide. inhibition, % at 33 µM. 430,000 tested, 0.6% active. AID 1272365, 2023; in the data active means inhibition mostly above about 37%, no sharp cut-off; inactive means mostly below about 20%;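 further: plate controls were negative control peptide for no effect and reference peptide for full effect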
# PrPC surface inh = inhibitors of human cell surface prion protein PrPC, primary screen, cell-based, TR-FRET; Major prion protein (Homo sapiens), P04156; TR-FRET read-out; inhibition, % at 13.8 µM; 370,000 tested, 0.43% active; AID 720596, 2013; in the data active means inhibition above about 24%; further: 0% = median of the test wells and 100% = reference compound wells
# MazEF act = activators of E. coli MazEF toxin-antitoxin RNase, primary screen, biochemical, fluorescence, uHTS | FAM/BHQ RNA-DNA oligo cleavage fluorescence, 5 h | activation, % at 20 µM | 350,000 tested, 0.32% active; in the data active means activation above about 50%
# PfHsp40 yeast = rescue of yeast from PfHsp40 toxicity, primary screen, S. cerevisiae, ATP luminescence; AID 504582, 2011; 340,000 tested, 0.68% active; growth rescue, % at 12.5 µM; S. cerevisiae expressing PfHsp40, growth rescue; in the data active means growth rescue above about 28%, passing the limit was not always enough;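 further: yeast W303a lacking pdr1 and pdr3 grown in galactose medium; growth measured after three days at 30 °C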
# PrPC confirm = confirmation of inhibitors of cell surface human prion protein, confirmation, cell-based, TR-FRET. shares compounds with PrPC surface inh. cell surface PrPC level. inhibition, % at 13.8 µM. 1,500 tested, 65% active. AID 743200, 2013; in the data active means inhibition above about 25%
# LD9 cytotox = cytotoxicity in LD9 cells, cytotoxicity control for cell surface PrPc inhibitor project, cell-based, luminescence, high throughput. shares compounds with PrPC surface inh. luminescence viability. inhibition, % at 13.8 µM. 1,500 tested, 29% active; in the data active means inhibition above about 9.5%
# Active calls of the source: *; . = not tested or not shown. Rows were chosen to be rich in hits. Some 1.8% of all compounds tested hit in one or more screens of this group.
SMILES,PrP UTR inh,SSB-PriA inh,PrPC surface inh,MazEF act,PfHsp40 yeast,PrPC confirm,LD9 cytotox
Oc1ccc(CN2CCc3ccccc3C2)c2cccnc12,17,101*,27*,4,-2,35*,28*
Clc1ccc(Cl)c2sc(N3CCN(c4nc5c(Cl)ccc(Cl)c5s4)CC3)nc12,.,-17,.,.,.,.,.
Cc1ccc(C(=O)Nc2cccc(C(=O)NCc3ccccc3)c2)cc1,1,-6,37*,6,4,24,6
CCc1ccc(C(=O)NNc2cc(Cl)ccc2Cl)cc1,-19,-16,28*,5,1,25*,5
Cc1cc([N+](=O)[O-])nn1Cc1ccc(C(=O)N/N=C/c2ccc(O)cc2O)cc1,-17,.,32*,4,3,29*,21*
Cc1ccc(OCC(=O)N2CCN(C(=O)Cc3ccccc3)CC2)cc1,-12,-23,-4,0,-1,.,.
N#Cc1ccc(-c2nc3ccc(Br)cn3c2Cc2cccc(F)c2)cc1,.,.,29*,.,.,88*,1
O=C(Nc1nccs1)c1ccc(COc2ccccc2Br)o1,-20,-5,26*,5,1,22,5
CCCCCCCn1c2c(c(=N)c3ccccc31)CCC2,-28,-4,30*,23,0,31*,15*
Cc1cccc(C)c1NC(=O)CSc1nc(COc2ccccc2)nc2ccccc12,-23,-5,2,3,0,.,.
O=[N+]([O-])c1ccc(C=NNc2ncc(Br)cn2)cc1,.,-9,.,.,.,.,.
Cc1ccc(NC=C2CCCCC2=O)c(C)c1,.,0,.,.,.,.,.
CCOc1ccc(Nc2nc(C(=O)N3CCCC3)cs2)cc1,.,0,.,.,.,.,.
Cc1cc(Cl)c(S(=O)(=O)N2CCCC2)cc1OCC(=O)NC1CCCCC1,-14,-14,26*,-3,1,16,0
O=C(O)CC(NC(=O)c1sc2ccccc2c1Cl)c1ccc(OC2CCCC2)cc1 (centres undefined),-24,-11,31*,-3,-1,28*,-5
O=C(NCC(O)c1csc2ccccc12)C1CCOC1 (centres undefined),.,-4,.,.,.,.,.
COc1cccc(C2C(C#N)=C(C)NC3=C2C(=O)CC(C)(C)C3)c1 (centres undefined),-27,-6,-3,6,4,.,.
O=C(c1cccc2ccccc12)C1CCCN(C(=O)CCCn2cncn2)C1 (centres undefined),-47,-2,-1,-10,9,.,.
CN(Cc1ccnc2ccccc12)C(=O)C1CCC(=O)N(Cc2ccccc2F)C1 (centres undefined),-7,-3,-3,-3,1,.,.
COc1cc(OC)nc(Nc2nc(C(N)c3ccccc3)cs2)n1 (centres undefined),.,.,6,.,.,.,.
Cc1onc(-c2c(F)cccc2Cl)c1C(=O)Nc1nnc(C(F)(F)F)s1,-12,-22,62*,-17,-2,81*,5
NC(=O)COC(=O)CSc1cccc2cccc(Cl)c12,-15,8,39*,12,-1,52*,1
COc1ccc2c(c1)C(=O)N1[C@H]3c4cc(C)ccc4OC[C@@H]3[C@H](c3ccccc3)[C@]1(C)C(=O)N2,-15,6,34*,-12,3,23,-6
CCOC(=O)CSc1nc(C(C)(C)C)nc2ccccc12,8,-15,32*,0,-1,58*,1
Cc1cccc(-n2ncc3c(NCc4cccs4)ncnc32)c1,-104,-26,27*,-1,0,9,-2
SMILES,PrP UTR inh,SSB-PriA inh,PrPC surface inh,MazEF act,PfHsp40 yeast,PrPC confirm,LD9 cytotox
O=C1c2cccc3c(N4CCCCC4)ccc(c23)C(=O)N1c1cccc(O)c1,-48,-36,-4,24,0,.,.
Cc1nnc(NC(=O)c2cc(S(=O)(=O)N(C)C)ccc2N2CCCC2)s1,-16,-10,25*,5,-1,24,-4
Cc1onc(-c2ccccc2)c1C(=O)Oc1cccnc1,-22,-9,30*,0,0,1,-7
COc1ccc(Cl)cc1NC(=O)Nc1cc(C)on1,-27,-16,6,-24,0,.,.
COc1ccc(/C=C2/SC(=S)N(CCC(=O)Nc3cccnc3)C2=O)cc1OC,.,.,2,-6,.,.,.
O=C1CNc2ccc(C(=O)N3CCN(c4ccccn4)CC3)cc2N1,-15,-12,-1,-14,-1,.,.
O=C(COc1coc(CN2CCc3ccccc3C2)cc1=O)Nc1ccc(F)cc1,-22,1,6,2,-1,.,.
COc1ccc(Br)cc1Cn1nnc(C(=O)Nc2ccc3c(c2)OCCO3)c1N,-30,2,25*,12,5,18,0
CC(=O)NNC(=S)NC(=O)c1ccc(C)cc1,-15,-10,2,1,-1,.,.
O=C(Nc1ccc2c(c1)OCO2)c1cc(C2CCCN(C(=O)CCc3ccccc3)C2)on1 (centres undefined),.,.,38*,.,.,25*,-1
Brc1ccc2nc(-c3ccc(CN4CCC5(CC4)CNc4ccccc45)cc3)c(-c3ccccc3)nc2c1,.,.,26*,.,.,53*,0
COCCCN1C(=O)[C@H](CC(=O)N2CCN(C(=O)C3CC3)CC2)[C@]2(C(=O)OC)CCCCC=C12,.,.,6,.,.,.,.
CCOc1cc(C(=O)Nc2ccc3c(c2)CC(=O)N3)cc(OCC)c1OCC,.,-12,.,.,.,.,.
CC(C)(C)c1nc(SCC(=O)NNC(=O)c2ccccc2)c2ccccc2n1,-1,-7,45*,5,-1,67*,-11
O=C(c1ccc(N2CCOCC2)c([N+](=O)[O-])c1)N1CCN(c2ccccc2)CC1,-3,-1,-11,-6,0,.,.
Cc1ccc2c(c1)[C@H]1[C@H](CO2)[C@H](c2ccccc2)[C@]2(C)C(=O)Nc3ccc(Cl)cc3C(=O)N12,2,7,25*,-6,-1,14,-7
Cc1nn(-c2ccccc2)c(Cl)c1C1C(C#N)=C(N)Oc2c1c(=O)oc1ccccc21 (centres undefined),-17,-3,36*,7,0,10,3
COC(=O)CSc1nc(C(C)C)nc2ccccc12,-5,-3,121*,11,-1,123*,-4
CN(C)S(=O)(=O)Oc1cccc(C(=O)Nc2ccc(Cl)cc2)c1,-124,-30,27*,-1,353*,29*,12*

# From PubChem BioAssay
